Data: PubChem BioAssay (NCI)
This is part of a sample that, as a whole, favours compounds with a hit. Of some 83,000 tested, about 20% had one in any assay.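 The test compound was applied at a single concentration to cells in 96-well plates for 48 hours, and percent growth was recorded.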 Activity calls are given as the source filed them. The calls were made as follows: active = growth percent below 10; inactive = the rest.

Assays:
Experiment in all cases: NCI-60 one-dose screen, 48 h (100 = growth as untreated, 0 = no growth, -100 = all killed)
SR leukemia = settings: 10 µM unless noted
RPMI-8226 leukemia = settings: 10 µM unless noted
OVCAR-8 ovarian = settings: 10 µM unless noted
OVCAR-5 ovarian = settings: 10 µM unless noted
OVCAR-4 ovarian = settings: 10 µM unless noted
SK-OV-3 ovarian = settings: 10 µM unless noted
IGROV1 ovarian = settings: 10 µM unless noted
OVCAR-3 ovarian = settings: 10 µM unless noted
HS 578T breast = settings: 10 µM
NCI/ADR-RES ovarian = settings: 10 µM unless noted
T-47D breast = settings: 10 µM unless noted
MDA-MB-435 melanoma = settings: 10 µM unless noted
SW-620 colon = settings: 10 µM unless noted
MCF7 breast = settings: 10 µM unless noted
HCT-116 colon = settings: 10 µM unless noted
KM12 colon = settings: 10 µM unless noted
BT-549 breast = settings: 10 µM unless noted
HCC-2998 colon = settings: 10 µM

Measured: growth

Clc1nc(Cl)c2ncn(C/C=C\Cn3cnc4c(Cl)nc(Cl)nc43)c2n1
active: SR leukemia -48.2% | RPMI-8226 leukemia -61.2% | OVCAR-8 ovarian -57.4% | OVCAR-5 ovarian -9.17% | OVCAR-4 ovarian -89.2% | IGROV1 ovarian -82.3% | OVCAR-3 ovarian -97% | HS 578T breast -41.5% | T-47D breast -44.4% | MDA-MB-435 melanoma -66.9% | SW-620 colon -52.6% | MCF7 breast -78% | HCT-116 colon -71% | KM12 colon -69.2%
inactive: SK-OV-3 ovarian 32.8% | NCI/ADR-RES ovarian 30.1%

CC(C)[C@@H](C)/C=C/[C@@H](C)[C@H]1CCC2=C3C=CC4=CC(=O)CC[C@]4(C)[C@H]3CC[C@@]21C
inactive: SR leukemia 70.8% | RPMI-8226 leukemia 66% | OVCAR-8 ovarian 91.1% | OVCAR-5 ovarian 105% | OVCAR-4 ovarian 101% | SK-OV-3 ovarian 105% | IGROV1 ovarian 110% | OVCAR-3 ovarian 116% | HS 578T breast 108% | T-47D breast 91.3% | BT-549 breast 102% | MDA-MB-435 melanoma 103% | SW-620 colon 109% | MCF7 breast 93.6% | HCT-116 colon 93% | HCC-2998 colon 112% | KM12 colon 104%

Cn1ccnc1C(=O)/C=C/c1ccc(CC(=O)Nc2ccc(S(F)(F)(F)(F)F)cc2)cc1
active: SR leukemia 0.968% | RPMI-8226 leukemia -18.8% | OVCAR-8 ovarian -14.1% | OVCAR-5 ovarian -38.1% | IGROV1 ovarian -17.5% | OVCAR-3 ovarian 6.7% | NCI/ADR-RES ovarian 7.59% | T-47D breast -7.73% | BT-549 breast -50.6% | SW-620 colon 3.88% | HCT-116 colon -63.5% | HCC-2998 colon -65.1% | KM12 colon -56.9%
inactive: OVCAR-4 ovarian 17.5% | SK-OV-3 ovarian 18.4% | MDA-MB-435 melanoma 15.1% | MCF7 breast 10.2%

CC(=O)Oc1ccccc1C(=O)N=C1[Se]CCN1C(=O)c1ccccc1OC(C)=O
inactive: SR leukemia 24% | RPMI-8226 leukemia 12.1%
active: OVCAR-8 ovarian -12.1% | OVCAR-5 ovarian -12.4% | OVCAR-4 ovarian -2.68% | SK-OV-3 ovarian -30.6% | IGROV1 ovarian -15.1% | OVCAR-3 ovarian -74.2% | HS 578T breast -14.9% | T-47D breast -15.2% | MDA-MB-435 melanoma -57.2% | SW-620 colon -26.7% | MCF7 breast 5.48% | HCT-116 colon -44% | HCC-2998 colon -4.02% | KM12 colon -12.6%

C=C1C(=O)O[C@H]2[C@H]1CC/C(C=Nc1c(N)cc(C(F)(F)F)cc1C(F)(F)F)=C\CC[C@@]1(C)O[C@@H]21
active: SR leukemia 0.897% | RPMI-8226 leukemia -18.7% | OVCAR-8 ovarian 4.81% | OVCAR-5 ovarian -9.13% | OVCAR-4 ovarian -71.6% | IGROV1 ovarian -46.3% | OVCAR-3 ovarian -93.8% | NCI/ADR-RES ovarian -23.1% | T-47D breast -27% | BT-549 breast -31.5% | MDA-MB-435 melanoma -71.9% | SW-620 colon -54.9% | MCF7 breast -2.09% | HCT-116 colon -72.8% | HCC-2998 colon -77.5%
inactive: SK-OV-3 ovarian 48.8% | KM12 colon 14.4%

CCCCCc1ccc(C)cc1OC(=O)CCl
inactive: SR leukemia 109% | RPMI-8226 leukemia 98.5% | OVCAR-8 ovarian 89.1% | OVCAR-5 ovarian 101% | OVCAR-4 ovarian 109% | SK-OV-3 ovarian 107% | IGROV1 ovarian 103% | OVCAR-3 ovarian 122% | HS 578T breast 116% | NCI/ADR-RES ovarian 111% | T-47D breast 102% | MDA-MB-435 melanoma 117% | SW-620 colon 103% | MCF7 breast 98% | HCC-2998 colon 109% | KM12 colon 106%

O=C(CNc1nnc(-c2ccc(Cl)cc2)o1)Nc1ccc(-c2nc3ccccc3s2)cc1
inactive: SR leukemia 71.8% | RPMI-8226 leukemia 95.4% | OVCAR-8 ovarian 103% | OVCAR-5 ovarian 116% | OVCAR-4 ovarian 103% | SK-OV-3 ovarian 117% | IGROV1 ovarian 94.1% | OVCAR-3 ovarian 97.7% | HS 578T breast 96.9% | T-47D breast 79.9% | BT-549 breast 87% | MDA-MB-435 melanoma 97.1% | SW-620 colon 110% | MCF7 breast 34.5% | HCT-116 colon 89.8% | HCC-2998 colon 93.5% | KM12 colon 97%

COc1ccc(-c2nocc2-c2cc(OC)c(OC)c(OC)c2)cc1
inactive: SR leukemia 23.6% | RPMI-8226 leukemia 30.7% | OVCAR-8 ovarian 28.4% | OVCAR-5 ovarian 51% | OVCAR-4 ovarian 45.7% | SK-OV-3 ovarian 22.5% | IGROV1 ovarian 46.6% | HS 578T breast 27.4% | T-47D breast 39.6% | BT-549 breast 48.5% | SW-620 colon 21.4% | MCF7 breast 24.3% | HCC-2998 colon 13.4% | KM12 colon 12.4%
active: OVCAR-3 ovarian -10.9% | MDA-MB-435 melanoma -54.4% | HCT-116 colon 6.36%

CC(=O)OC(C(=O)c1ccccc1)c1ccccc1 (stereo unspecified)
inactive: SR leukemia 106% | RPMI-8226 leukemia 105% | OVCAR-8 ovarian 98% | OVCAR-5 ovarian 102% | OVCAR-4 ovarian 97.8% | SK-OV-3 ovarian 94.1% | IGROV1 ovarian 105% | OVCAR-3 ovarian 121% | HS 578T breast 125% | NCI/ADR-RES ovarian 107% | T-47D breast 95.5% | MDA-MB-435 melanoma 108% | SW-620 colon 99.3% | MCF7 breast 95.8% | HCC-2998 colon 112% | KM12 colon 101%

COc1cc(Nc2ncc(F)c(Nc3ccc4c(n3)N(COP(=O)(O)O)C(=O)C(C)(C)O4)n2)cc(OC)c1OC
inactive: SR leukemia 21.6% | RPMI-8226 leukemia 46.4% | OVCAR-8 ovarian 28.7% | OVCAR-5 ovarian 17.6% | OVCAR-4 ovarian 44.1% | OVCAR-3 ovarian 43.4% | NCI/ADR-RES ovarian 20.5% | T-47D breast 14.4% | MDA-MB-435 melanoma 26.5% | SW-620 colon 38.2% | MCF7 breast 25.7% | HCT-116 colon 22.1% | HCC-2998 colon 66.8% | KM12 colon 11.7%
active: SK-OV-3 ovarian -41.4% | IGROV1 ovarian -17.6% | BT-549 breast 1.78%

CC/C(=C(/c1ccc(Cl)cc1)c1ccc(OCCN2CCCCC2)cc1)c1ccc(Cl)cc1
inactive: RPMI-8226 leukemia 76.3% | OVCAR-8 ovarian 81.4% | OVCAR-5 ovarian 79.9% | OVCAR-4 ovarian 63.9% | SK-OV-3 ovarian 83.7% | IGROV1 ovarian 91.7% | OVCAR-3 ovarian 78.7% | NCI/ADR-RES ovarian 84.9% | T-47D breast 43.9% | BT-549 breast 85.9% | MDA-MB-435 melanoma 86.4% | SW-620 colon 65.2% | MCF7 breast 26.6% | HCT-116 colon 61.3% | HCC-2998 colon 89.4% | KM12 colon 69.2%
active: SR leukemia 5.18%

Cc1cc(O)c2c(c1)C1OC(=O)CCCCCN1C1=C2C(=O)c2cccc(OC3CC(O)C(O)C(C)O3)c2C1=O (stereo unspecified)
inactive: SR leukemia 54.2% | RPMI-8226 leukemia 73.3% | OVCAR-8 ovarian 52.9% | OVCAR-5 ovarian 130% | OVCAR-4 ovarian 90.2% | SK-OV-3 ovarian 89.8% | IGROV1 ovarian 96.4% | HS 578T breast 71.5% | T-47D breast 85.6% | BT-549 breast 83.6% | MDA-MB-435 melanoma 13.1% | SW-620 colon 99.9% | MCF7 breast 17.7% | HCT-116 colon 24.5% | HCC-2998 colon 73% | KM12 colon 83.4%
active: OVCAR-3 ovarian 7.5%

CCN1/C(=C/C=C/c2n(-c3ccccc3)c3ccc(-c4nc5ccccc5s4)cc3[n+]2CC)N(c2ccccc2)c2ccc(-c3nc4ccccc4s3)cc21
inactive: SR leukemia 15.5% | OVCAR-8 ovarian 10.6% | OVCAR-5 ovarian 31.4% | OVCAR-4 ovarian 24.7% | IGROV1 ovarian 14% | HS 578T breast 28.2% | SW-620 colon 16.7% | MCF7 breast 11.2% | HCT-116 colon 10.8% | HCC-2998 colon 33.3% | KM12 colon 10.6%
active: RPMI-8226 leukemia 8.29% | SK-OV-3 ovarian -4.86% | OVCAR-3 ovarian -0.0306% | T-47D breast 5.56% | MDA-MB-435 melanoma -41.1%

O=C1C=CC2(NN=C(c3ccccc3)N2c2cccc(Cl)c2)C(Cl)=C1 (stereo unspecified)
inactive: SR leukemia 67.3% | RPMI-8226 leukemia 58.6% | OVCAR-8 ovarian 76% | OVCAR-5 ovarian 92.3% | OVCAR-4 ovarian 70.5% | SK-OV-3 ovarian 70.7% | IGROV1 ovarian 87.1% | OVCAR-3 ovarian 84.9% | NCI/ADR-RES ovarian 89.7% | T-47D breast 37.9% | BT-549 breast 88.5% | MDA-MB-435 melanoma 86.3% | SW-620 colon 90.2% | MCF7 breast 79% | HCT-116 colon 73.4% | HCC-2998 colon 105% | KM12 colon 78.1%

Cc1ccccc1N1C(c2ccccc2)=NNC12C=CC(=O)C=C2Cl (stereo unspecified)
inactive: SR leukemia 90.6% | RPMI-8226 leukemia 109% | OVCAR-8 ovarian 96.7% | OVCAR-5 ovarian 87.8% | OVCAR-4 ovarian 117% | SK-OV-3 ovarian 90.2% | IGROV1 ovarian 100% | OVCAR-3 ovarian 118% | NCI/ADR-RES ovarian 98.7% | T-47D breast 117% | BT-549 breast 106% | MDA-MB-435 melanoma 112% | SW-620 colon 119% | MCF7 breast 98% | HCT-116 colon 103% | HCC-2998 colon 102% | KM12 colon 110%

Cc1cnc(NC(=O)Nc2cc(Br)c(C)cc2OC[C@@H]2CNCCO2)cn1
active: SR leukemia -18.5% | OVCAR-8 ovarian 1.6% | NCI/ADR-RES ovarian 7.93% | T-47D breast -46.5% | MDA-MB-435 melanoma -36.2% | MCF7 breast 2%
inactive: RPMI-8226 leukemia 13% | OVCAR-5 ovarian 36.6% | OVCAR-4 ovarian 45.6% | SK-OV-3 ovarian 32% | IGROV1 ovarian 30.5% | OVCAR-3 ovarian 22.2% | BT-549 breast 23.6% | SW-620 colon 20.8% | HCT-116 colon 10.4% | HCC-2998 colon 12% | KM12 colon 15%

CC[C@@H]1C(=O)N(C)c2cnc(Nc3ccc(C(=O)NC4CCN(C)CC4)cc3OC)nc2N1C1CCCC1
active: SR leukemia -20.7% | RPMI-8226 leukemia -40.6% | SK-OV-3 ovarian -64.3% | IGROV1 ovarian -0.189% | T-47D breast -7.47% | MDA-MB-435 melanoma 2.22% | MCF7 breast 7.63% | HCT-116 colon 0.114% | HCC-2998 colon -28.6%
inactive: OVCAR-8 ovarian 21.4% | OVCAR-5 ovarian 17.3% | OVCAR-4 ovarian 35.3% | OVCAR-3 ovarian 13.1% | NCI/ADR-RES ovarian 24% | BT-549 breast 17.5% | SW-620 colon 12.3% | KM12 colon 12.9%

CN1[C@@H]2CC[C@H]1/C(=C\c1ccccc1)C1=C2[C@@H](c2ccccc2)C(C#N)=C(N)O1
inactive: SR leukemia 61.8% | RPMI-8226 leukemia 55.5% | OVCAR-8 ovarian 84.3% | OVCAR-5 ovarian 84.9% | OVCAR-4 ovarian 73.9% | SK-OV-3 ovarian 84.4% | IGROV1 ovarian 93.8% | OVCAR-3 ovarian 97.2% | NCI/ADR-RES ovarian 90.2% | T-47D breast 58.6% | BT-549 breast 67% | MDA-MB-435 melanoma 98.5% | SW-620 colon 98.2% | MCF7 breast 85.2% | HCT-116 colon 49.9% | HCC-2998 colon 87.7% | KM12 colon 85.3%
